Data: PubChem BioAssay AID488969 (Vanderbilt High Throughput Screening Facility, 2010)
In all, about 110,000 compounds were measured (“z-score”: median about -0.1, highest 2% from about 2 on). Shown is part of a subset that was picked to be rich in the highest values. The source made the active and inactive calls.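 How the source made its calls: active means z-score in the third read window above 3 or below -3; inactive means the rest.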

Target: Metabotropic glutamate receptor 8 (Rattus norvegicus) (UniProt P70579)
Experiment: mGluR8 Gi/Go-coupled signaling modulation – cell-based, rat, thallium flux, HTS, primary screen (AID 488969)
Conditions: HEK293 rat mGluR8, GIRK (G protein-gated inwardly rectifying potassium channel) thallium flux, FluoZin2; at 10 µM; stronger effect = higher value; submaximal glutamate (EC20) added with thallium

Chain of Metabotropic glutamate receptor 8 (Rattus norvegicus) (P70579 whole entry, looked up): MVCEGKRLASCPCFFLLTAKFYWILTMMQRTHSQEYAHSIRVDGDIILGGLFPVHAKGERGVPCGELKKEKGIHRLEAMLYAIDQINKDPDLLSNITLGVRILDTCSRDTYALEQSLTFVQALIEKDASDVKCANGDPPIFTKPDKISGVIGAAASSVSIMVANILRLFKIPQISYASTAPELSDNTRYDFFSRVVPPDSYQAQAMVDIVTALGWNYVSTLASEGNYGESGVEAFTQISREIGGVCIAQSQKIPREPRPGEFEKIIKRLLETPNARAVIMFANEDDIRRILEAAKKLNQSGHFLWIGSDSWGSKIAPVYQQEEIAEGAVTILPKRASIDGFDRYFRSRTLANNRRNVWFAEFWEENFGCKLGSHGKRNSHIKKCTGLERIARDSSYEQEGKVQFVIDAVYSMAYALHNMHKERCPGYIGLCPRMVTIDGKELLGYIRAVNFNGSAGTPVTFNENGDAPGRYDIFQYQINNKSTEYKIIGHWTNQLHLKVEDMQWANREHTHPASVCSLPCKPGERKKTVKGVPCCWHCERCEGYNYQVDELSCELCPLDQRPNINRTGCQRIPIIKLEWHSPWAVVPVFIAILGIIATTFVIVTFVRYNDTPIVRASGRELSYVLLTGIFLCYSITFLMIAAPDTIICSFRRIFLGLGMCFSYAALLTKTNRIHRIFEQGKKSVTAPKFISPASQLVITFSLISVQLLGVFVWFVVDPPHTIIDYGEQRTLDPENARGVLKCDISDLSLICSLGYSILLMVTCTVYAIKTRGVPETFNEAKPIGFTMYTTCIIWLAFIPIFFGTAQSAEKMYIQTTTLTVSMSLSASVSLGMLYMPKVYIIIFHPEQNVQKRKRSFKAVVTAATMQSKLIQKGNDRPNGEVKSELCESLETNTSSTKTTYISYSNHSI

Row | Structure (SMILES) | z-score
1 | Fc1ccc(NC(=S)NCCc2ccccc2)c(F)c1F | 2.71
2 | O=C(Nc1ccccc1)N1CCc2ccccc21 | -0.39
3 | O=C(Nc1ccccc1N1CCCC1)c1ccco1 | -0.0103
4 | CCCN(CCC)C(=S)NC(=O)c1ccc(-c2ccccc2)cc1 | -0.959
5 | O=C(NC(=S)Nc1cccc(Cl)c1N1CCCC1)c1ccc(-c2cccc([N+](=O)[O-])c2)o1 | 4.93 (active)
6 | COc1ccc(C)cc1NC(=O)Nc1ccccc1 | 11.5 (active)
7 | COc1ccc(C(C(=O)OCCN(C)C)c2ccccc2)cc1 (centres undefined) | 0.325
8 | Cn1ccnc1SCC(=O)Nc1ccc2nc(SCC(=O)NC3CC3)sc2c1 | -0.00819
9 | CCc1nnc(NS(=O)(=O)c2ccc(NC(=S)NC(=O)c3ccc(Br)cc3)cc2)s1 | -1.21
10 | CCCC1CC(CSC(=N)N)OC1=O (centres undefined) | -0.478
11 | Cc1ccc(C(=O)NCCNc2ccc(Cl)cc2[N+](=O)[O-])o1 | -0.083
12 | O=C(NCc1ccco1)c1cc(-c2cccc(Cl)c2)on1 | 0.0775
13 | Cc1cc(C)cc(OCC(=O)N2CCCCCC2)c1 | -0.242
14 | COc1ccccc1NC(=O)CNS(=O)(=O)c1ccccc1 | -0.239
15 | Cc1ccc(C2CC2C(=O)NNC(=S)Nc2cccc(C)c2)cc1 (centres undefined) | 3.29 (active)
16 | COc1ccc(C(=O)NC(=S)N2CC(C)OC(C)C2)cc1 (centres undefined) | 0.0339
17 | CC(=O)/C=C\c1cn(-c2ncc(C(F)(F)F)cc2Cl)c2ccccc12 | -0.119
18 | CCOc1cc(CNCCSc2nnnn2C)cc(Br)c1OCc1ccccc1F | 0.196
19 | Cc1ccc(OCC(=O)NNC(=O)C(C)Sc2ncnc3sc(C)c(C)c23)cc1 (centres undefined) | 7.7 (active)
20 | CCN(CC)S(=O)(=O)c1ccc2nnn(OCC(=O)Nc3cccc(C#N)c3)c2c1 | -0.793
21 | O=C(Nc1ccon1)c1ccc(Br)o1 | -0.216
22 | Cc1ccc(C)c(Nc2nc3nonc3nc2N2CCOCC2)c1 | 0.382
23 | O=C(CSc1nc2ccsc2c(=O)n1NC(=O)c1ccccc1)Nc1nccs1 | -0.202
24 | COCCNC(=O)CN(C(=O)CCC(=O)Nc1cc(C)on1)c1cccc(C)c1C | -0.171
25 | O=C(NC(=S)Nc1nc2ccccc2s1)c1ccco1 | 8.72 (active)
26 | COC(=O)c1cc(C#N)c(N(C)Cc2ccccc2)nc1C | -0.154
27 | CC(=O)N1c2ccccc2Oc2cc3ccccc3cc21 | -0.261
28 | CNc1ccc(Br)cc(C(=O)/C=C/c2ccc(OC)cc2OC)c1=O | -0.255
29 | COc1ccc(CSc2nc3ccccc3[nH]2)cc1 | 0.53
